Results filed as inconclusive are left out. Unmarked numbers belong to inactive results. Calls come from the whole dose curve; as a rule, active = well fitted inhibition curve with a large enough effect; inconclusive = small, poorly fitted or top-dose-only effect; inactive = no such curve, though single readings can be large or run the other way.
Test: Confirmatory fluorescence-based thiol-reactive (MSTI) qHTS assay for identification of artifact compounds
Settings: MSTI thiol-reactivity probe, 1 h; series mostly up to 39.2 µM; activity change, negative = inhibition: at the top concentration
Text: PI: Alexander Tropsha Ph.D. UNC Eshelman School of Pharmacy University of North Carolina, Chapel Hill, North Carolina Hits from high-throughput screening (HTS) of chemical libraries are often false positives due to their interference with the assay detection technology. In response to this problem, we generated the largest publicly available library of chemical liabilities and developed a free webtool to predict HTS artifacts, both of which are described herein. More specifically, we generated, curated, and integrated HTS datasets for thiol reactivity, redox activity, and luciferase (firefly and nano) activity. Using these curated datasets, we developed and validated several Quantitative Structure-Interference Relationship (QSIR) models to predict nuisance behavior. […] These models were employed for virtual profiling of the National Center for Advancing Translational Science's (NCATS) in-house library, and 256 compounds for each assay were selected for the experimental validation of nuisance behavior. The BA for these external predictions ranged from 58 to 78% for compounds within the applicability domains of the models. […] The models developed in this study, along with aggregation models previously developed by our group (SCAM Detective) were implemented in "Liability Predictor," an online tool which may be used as part of chemical library design or for triaging HTS hits. Both the models and the curated datasets are publicly available at https://liability.mml.unc.edu/.
PROTOCOL TABLE SEQUENCE No. (e.g., 1, 2, 3, etc.); PARAMETER (e.g., Cells, Incubation, Reagent, etc.); VALUE; DESCRIPTION. 1; Reagent; 4 uL; […]. 2; Compounds and control; 16 nL; Kalypsis pin tool (Wako USA) equipped with a 1536-well pin head. 3; Incubation; 1 hour. 4; Detection; Fluorescence, ViewLux microplate reader, 525 nm excitation, 598 nm emission. NOTES (numbers refer to Sequence numbers above) 1. Assays determining (E)-2-(4-mercaptostyryl)-1,3,3-trimethyl-3H-indol-1-ium (MSTI) reactivity were performed as previously described in the literature with modifications for the quick identification of compounds reacting with thiol. In brief, 4 uL of MSTI or positive control Acetyl-MSTI (final concentrations of 4 uM and 4 uM, respectively) in assay buffer (2% DMSO in 1X PBS pH 7.4) was dispensed into all wells of a 1536-well assay plate (solid-bottom black plate; Greiner Bio One, Monroe, NC). 2. A Wako Pin-tool (Wako Automation, Richmond, VA) was used to transfer 16 nL of compounds (consisting of 7-plates in qHTS format, final concentration range 18.3 nM to 114 uM) or control MLS001163887 (final concentration range 1.22 nM to 40 uM). 3. Plates were centrifuged (121xg, 15 seconds) and incubated for 1 hour at room temperature protected from light. 4. Samples were read for fluorescence (Ex/Em = 525(20)/598(25) nm) on a ViewLux CCD imager (PerkinElmer). Data were normalized to Acetyl-MSTI (0% activity) and MSTI (100% activity) and the resulting percent inhibition data were fitted to a 4-parameter Hill equation using NCATS in-house software.

| Compound | activity change, negative = inhibition |
| --- | --- |
| O=c1ccc2cc(O[C@@H]3O[C@H](CO)[C@H](O)[C@H](O)[C@H]3O)c(O)cc2o1 | 5.87% |
| CC1CCCC(O)CCCCCc2cc(O)cc(O)c2C(=O)O1 (configuration not stated) | 108% [at 78.4 µM] |
| COc1ccc2c3c1O[C@H]1[C@@H](O)C=C[C@H]4[C@@H](C2)NCC[C@@]341 | 31.7% [at 88 µM] |
| c1ccc2sc(SNC3CCCCC3)nc2c1 | 25.4% |
| C[C@H]1CCCC(=O)CCC/C=C/c2cc(O)cc(O)c2C(=O)O1 | 90.4% |
| COc1ccc2[nH]cc(CCNCc3ccc(Br)cc3)c2c1 | -9.28% |
| CC[C@H]1[C@@H]2C[C@H]3[C@@H]4N(C)c5ccccc5[C@]45C[C@@H](C2[C@H]5O)N3[C@@H]1O (some centres not stated) | -8.38% [at 13.1 µM] |
